Screening results from PubChem BioAssay.
The list is not random: actives were taken first. Their share in the collection is about 6%.
D1 potentiator: enhances dopamine response at the human D1 receptor. P21728. HEK293 TREx D1 cells, calcium flux, dopamine EC20 potentiation. potentiation, % at 10 µM. hit rate 0.036% among 360,000. AID 504651; in the data active means potentiation above about 30%
Target sequence (P21728 whole entry, looked up): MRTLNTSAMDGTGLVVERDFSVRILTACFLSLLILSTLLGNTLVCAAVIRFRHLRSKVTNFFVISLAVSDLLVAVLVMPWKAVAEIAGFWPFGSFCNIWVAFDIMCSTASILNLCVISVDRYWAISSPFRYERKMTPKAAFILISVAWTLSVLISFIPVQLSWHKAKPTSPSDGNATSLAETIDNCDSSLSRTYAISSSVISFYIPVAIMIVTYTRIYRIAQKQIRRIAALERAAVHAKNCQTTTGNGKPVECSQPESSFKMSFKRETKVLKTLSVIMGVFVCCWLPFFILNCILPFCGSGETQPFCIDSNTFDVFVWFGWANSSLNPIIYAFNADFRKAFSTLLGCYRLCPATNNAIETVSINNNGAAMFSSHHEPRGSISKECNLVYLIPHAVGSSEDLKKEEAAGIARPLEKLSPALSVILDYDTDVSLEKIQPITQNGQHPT
DRD3 antagonist: antagonists of human D3 dopamine receptor | P35462 | max response, negative = inhibition, % | hit rate 2.5% among 360,000 | D3R cells, DiscoveRx beta-arrestin luminescence, antagonist mode; stronger effect = lower value; in the data active means max response below about -50%; inconclusive means no clear call, values can overlap the other calls
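Cells plated overnight at 1500 cells/well, then exposed to library compounds with dopamine controls for 90 minutes at 37 degrees C. DiscoveRx reagent added for 30–60 minutes at room temperature; luminescence read, quantitative HTS format.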
D1 antagonist: antagonists of human D1 dopamine receptor; AID 504652; hit rate 3.2% among 360,000; activity change, negative = inhibition, % at 10 µM; HEK293 TREx D1 cells, calcium flux, dopamine EC80; stronger effect = lower value; in the data active means activity change below about -30%
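Kinetic fluorescence of a calcium dye serves as the read-out. D1-expressing Hek293 Trex cells, induced overnight at 30 C, are exposed to compound for 180 s before an EC80 dopamine addition, then read 180 s further.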
D3 ag: activates the human D3 dopamine receptor; D3R DiscoveRx beta-arrestin cells, luminescence, 90 min; hit rate 0.58% among 410,000; P35462; max activation, %; AID 652048; in the data active means max activation above about 30%
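Agonist-mode cell screen: cells plated at 1500/well and incubated overnight at 37 °C, then exposed to library compounds for 90 min at 37 °C. Detection reagent was added for 30–60 min at room temperature, and luminescence was read.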
BCR signal inh: inhibitors of chronic active B-cell receptor signaling; ABC-DLBCL IkBa-CBG/CBR reporter, luminescence ratio, 4 h; Potency, µM (highest dose often 46.1 µM), hits mostly inhibitors; hit rate 0.05% among 340,000; AID 493014; active means well fitted inhibition curve with a large enough effect in the signal ratio, with a control signal flat, not every such curve was filed as active; inconclusive means small, poorly fitted or top-dose-only effect, or effect the other way, or a change in a side signal; the % refers to the signal ratio
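TMD8 ABC-DLBCL cells carrying doxycycline-inducible green luciferase fused to IkappaBalpha plus unfused red luciferase were exposed to compounds (up to 46 uM) for 4 hrs at 37C. Activity came from the overlap-corrected green/red luminescence ratio.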
D1 ag: agonists of human D1 dopamine receptor; hit rate 1% among 360,000; P21728; HEK293 T-REx D1 cells, calcium flux, agonist mode; activation, % at 2 µM; in the data active means activation above about 30%
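Agonism was scored from calcium flux recorded over 180 s (1 read/s) after pintool compound addition, following a 10-cycle baseline. Cells were inducible force-coupled HEK293 TREx D1, plated overnight at 30 C and loaded with no-wash calcium dye.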
Large screens that a line does not name were inactive; ! = repeats disagree.

CCN(CC)C(=O)Nc1ccc(C(=O)OC)cc1	DRD3 antagonist -69, BCR signal inh inconclusive
CCCCc1nc2cc(C(=O)N3CCCCC3COC)ccc2o1 (configuration not stated)	D1 antagonist -31
c1csc(Cc2nn3c(-c4n[nH]c5c4CCC5)nnc3s2)c1	DRD3 antagonist -61, BCR signal inh inconclusive
O=[N+]([O-])c1ccccc1/C=N\N1CCN(Cc2ccccc2Cl)CC1	none
COc1cc(CNc2nc3ccccc3n2Cc2ccccc2)ccc1O	none (no result: D1 potentiator, D1 antagonist, BCR signal inh, D1 ag)
COc1ccc(-c2c(-c3ccsc3)oc(=O)c3cc(OC)c(OC)cc23)cc1	D3 ag 39.2 (no result: D1 antagonist)
Cc1ccccc1NC(=S)NC(NC(=O)COc1ccccc1)C(Cl)(Cl)Cl (configuration not stated)	none
Cc1ccc(C)c(OCc2cc(C(=O)NC3CCN(Cc4ccccc4)CC3)no2)c1	DRD3 antagonist -93
CC(C)CC(=O)Nc1c2c(nn1-c1cccc(Cl)c1)CS(=O)C2 (configuration not stated)	D1 antagonist -33
COC(/C=C/Nc1ccc(Cl)cc1)=C(C#N)C#N	D1 antagonist -31
O=C(CN1CCCC1c1cccs1)N1CCN(S(=O)(=O)c2ccccc2)CC1 (configuration not stated)	none
Cc1cc(C(=O)COC(=O)c2ccc(O)cc2)c(C)n1-c1ccccc1F	D1 antagonist -30
CN(C)CCn1c2c(c(SCC(=O)Nc3cccc(C(F)(F)F)c3)nc1=O)CCCC2	BCR signal inh inconclusive
Cc1ccc2nc(-c3ccc(Cl)c(NC(=O)c4cccc([N+](=O)[O-])c4C)c3)oc2c1	none (no result: DRD3 antagonist, BCR signal inh)
C/C(=N\NC(=O)c1c[nH]c2ccccc12)c1ccccn1	DRD3 antagonist inconclusive, BCR signal inh inconclusive
Cc1cccc(NC(=O)c2cn(-c3ccccc3)nc2-c2ccccc2)c1C	none (no result: DRD3 antagonist, BCR signal inh)
COc1ccc([N+](=O)[O-])cc1NC(=O)C(C)N(C)Cc1ccc(Br)cc1 (configuration not stated)	DRD3 antagonist -64
COC(=O)[C@]1(Cc2ccccc2)N[C@H](CN(C)C(=O)Nc2ccc(OC)cc2)[C@@H]2C(=O)N(C)C(=O)[C@@H]21	DRD3 antagonist -52.7 (no result: D1 potentiator, D1 antagonist, D1 ag)
COc1ccc(Cc2nnc(Nc3ccc(C)cc3C)[nH]c2=O)cc1	DRD3 antagonist -61.0
COc1ccccc1N1CCN(CC(=O)N2N=CCC2c2ccccc2)CC1 (configuration not stated)	none
Cc1cc(C)cc(NC(=O)NCc2noc3ccccc23)c1	none (no result: DRD3 antagonist, BCR signal inh)
Cc1ccc(C)c(CN2CCC(n3nccc3NC(=O)CCCc3ccccc3)CC2)c1	DRD3 antagonist -65, BCR signal inh inconclusive
O=C(Nc1ccc2c(c1)CCCN2C(=O)c1cccs1)c1c(F)cccc1Cl	D1 antagonist -44, BCR signal inh inconclusive
COc1ccc([C@H]2/C=C\CN(S(=O)(=O)/C=C/c3ccccc3)[C@@H](C)C(=O)N2Cc2ccc(F)cc2)cc1	D3 ag 40 (no result: D1 potentiator, D1 antagonist, BCR signal inh, D1 ag)
COc1ccc(-c2noc(-c3nnn(-c4ccc(C(C)C)cc4)c3C)n2)cc1OC	D3 ag 36.3 (no result: DRD3 antagonist, BCR signal inh)
Cn1c(SCC(=O)NCc2cccs2)nnc1-c1cccs1	none (no result: BCR signal inh)
O=C(N/C=C\c1ccccc1)NCc1ccc(Cl)cc1Cl	none
COc1cc(-c2nc3ccccn3c2NCc2ccccc2)ccc1SC1CCCCC1	D3 ag 87, BCR signal inh inconclusive
CCOC(=O)N1CCN(C(=O)C[C@@H]2C[C@@]3(C(=O)OCC)CCC=C3N(Cc3ccco3)C2=O)CC1	none (no result: D1 potentiator, D1 antagonist, BCR signal inh, D1 ag)
O=C(CSc1nnc2ccccn12)Nc1ccccc1[N+](=O)[O-]	none (no result: D1 potentiator, D1 antagonist, BCR signal inh, D1 ag)
CCn1c(CN2CCCCC2)nc2cc(NC(=O)COc3ccccc3C(C)(C)C)ccc21	none (no result: DRD3 antagonist, BCR signal inh)
FC(F)Oc1ccc(NC(=S)NC2CCSc3ccccc32)cc1 (configuration not stated)	none
O=C(CSc1ccc(Cl)cc1)N/N=C/c1ccc([N+](=O)[O-])o1	D1 antagonist -34
C/C(=C\c1ccccc1)CN1CCN(c2ccccc2)CC1	DRD3 antagonist -109, D1 antagonist -38, BCR signal inh inconclusive
C=CC(N)CCC(=O)O (configuration not stated)	none (no result: D1 potentiator, DRD3 antagonist, D1 antagonist, BCR signal inh, D1 ag)
COc1ccccc1CC(=O)Nc1ccc(S(=O)(=O)N(C)C2CCN(C)CC2)cc1	DRD3 antagonist -51.3
N#Cc1ccsc1NC(=O)CN1C(=O)NC2(CCCC2)C1=O	D1 antagonist -33 (no result: DRD3 antagonist, D3 ag)
O=C(/C(N=Nc1cccc([N+](=O)[O-])c1)=C(/O)c1ccc(Br)cc1)C(F)(F)F	D1 antagonist -30 (no result: DRD3 antagonist, D3 ag)
COc1ccc2c(c1)CCc1c(C(=O)Nc3c(C)nn(Cc4ccccc4)c3C)noc1-2	D1 antagonist -32!
Cn1c(SCC(=O)NC2CCS(=O)(=O)C2)nnc1-c1ccco1 (configuration not stated)	none (no result: D1 potentiator)
O=C(O)c1ccccc1-c1ccc(/C=C2\SC(=O)N(c3ccccc3)C2=O)o1	none
COc1ccc(-c2ccc(C(=O)NCc3ccc(C(F)(F)F)cc3)c3occc23)c(C)c1	none (no result: D1 potentiator, D1 antagonist, BCR signal inh, D1 ag)
O=S(=O)(c1ccc2c(c1)OCCO2)N1CCN(S(=O)(=O)c2c(F)ccc(O)c2F)CC1	none (no result: DRD3 antagonist, D3 ag, BCR signal inh)
Cc1ccc(Cl)cc1NC(=O)CN1C(=O)CSc2ccc(S(=O)(=O)N3CCCC3)cc21	none (no result: DRD3 antagonist, BCR signal inh)
C=C(CN(C)C)C(=O)c1ccc2c(c1)OCO2	DRD3 antagonist -54 (no result: D1 potentiator, D1 antagonist, BCR signal inh, D1 ag)
OC(CN1CCN(c2ccccn2)CC1)Cn1c2ccccc2c2ccccc21 (configuration not stated)	BCR signal inh inconclusive
CC1CN(CC(O)COc2ccccc2C(C)(C)C)CC(C)O1 (configuration not stated)	D1 antagonist -31, BCR signal inh inconclusive, D1 ag 124
O=C1S/C(=C\c2ccc(N3CCOCC3)o2)C(=O)N1c1ccccc1	D1 ag 159
CCc1ccccc1N1C(=O)N(CC(=O)c2ccc(Cl)cc2)c2ccccc2S1(=O)=O	none (no result: DRD3 antagonist)
O=C(Nc1ccc(F)cc1)c1ncn(-c2ccccc2)n1	none (no result: DRD3 antagonist, BCR signal inh)
O=C(c1ccccc1)c1ccc2c(c1)OCCOCCOCCO2	BCR signal inh inconclusive
Cc1nc(CSc2nsc(/C=C/N(C)C)c2C#N)cs1	D1 ag 31
O=C1S/C(=C\c2ccc(N3CCOCC3)o2)C(=O)N1Cc1c(F)cccc1Cl	D1 ag 62
Cc1nc(C(=O)NNC(=O)c2cccc(Cl)c2)c(C(F)(F)F)o1	BCR signal inh inconclusive
N#Cc1ccc(CSc2nnc(-c3ccc(Br)cc3)o2)cc1	none (no result: DRD3 antagonist, BCR signal inh)
O=c1[nH]nc(N=Nc2c(O)[nH]c3ccc(F)cc23)c(=O)[nH]1	none (no result: D1 potentiator, D1 antagonist, BCR signal inh, D1 ag)
